In ChEMBL document CHEMBL4513216, “Probing the Open Global Health Chemical Diversity Library for Multistage-Active Starting Points for Next-Generation Antimalarials” (ACS Infect Dis, 2020) one finds INHIBITION data, which are given here for 64 molecules.

In all, about 69,000 compounds went through this assay and about 8,600 (12%) showed an effect of 50% or more. The full list was thinned out, with strong results kept by preference.

For the assay, the system named is Plasmodium berghei. Put plainly: Screen against P. berghei liver stage (PbLuc), transformed with Luciferase, at 10uM. Format: functional, HepG2. Particulars: tested at 10 uM.
Turning to `CC(CN1CCOCC1)NC(=O)N1CCCC1` (centres undefined), the INHIBITION was -15%.

On to `O=C(Nc1ccccc1F)c1nn(C2CCS(=O)(=O)C2)c2c1CCCC2` (centres undefined), for which the INHIBITION stood at 85.5%.

On to `CC(=O)N1CCN(C(=O)C(C)OCC(F)(F)F)CC1` (centres undefined), for which the INHIBITION came out at -22.8%.

As to `N#Cc1ccc(C(=O)N2CCC(Oc3ccc(C#N)cn3)CC2)cc1`, the INHIBITION was found to be 32.2%. The figure for `CCOc1ccc(C(=O)N2CCCC2Cn2cc(C)cn2)cn1` (centres undefined) is 28.55%; for `Cn1ccnc1N1CCN(C(=O)Cc2ccccc2)CC1` it is 34.2%. Turning to `Cc1c[nH]nc1C1CCN(C(=O)C2CCCC2)C1` (centres undefined), the INHIBITION is given as 65.7%.

As for `COc1ccc(NC(=O)COc2nn(C)c3nc(C)cc(C)c23)cn1`, the INHIBITION came to 22.8%.

As to `CC(C(=O)Nc1ccnn1C(C)C)N1CCc2nn(C)c(=O)cc2C1` (centres undefined), the INHIBITION was 1.98%. As for `O=C(C[C@@H]1COC[C@H]2CN(C3CCOCC3)C[C@@H]12)Nc1cnccn1`, the INHIBITION is 42.5%. The figure for `CN1CCC(N(CCc2ccccc2)C(=O)c2ccc(CO)cc2)CC1` is 25.2%. For `Cn1nc(COc2cccnc2)c2c1CCN(c1ncccn1)C2`, the INHIBITION amounted to 53%. Turning to `O=C(O)COc1ccc(CN2CCCC(Cc3cccnc3)C2)cc1` (centres undefined), the INHIBITION is listed as 1.62%. As to `CS(=O)(=O)NCCCNC(=O)NCc1ccccc1`, the INHIBITION was -40.2%. `Cc1ccccc1CSc1nc(N)cc(N2CCCC(C(N)=O)C2)n1` (centres undefined): the INHIBITION is recorded as 41.3%. For `COc1ccccc1C(=O)NC(c1ccccn1)C1CCC(CN)CC1` (centres undefined) the value was 44.1%. The figure for `Cc1nonc1OCCNC(=O)CCCc1ccc(Cl)cc1` is 57.8%. With `Cn1ccnc1S(=O)(=O)C(C(=O)N1CCCCC1)c1ccccc1` (centres undefined), the INHIBITION amounted to 28.1%. Turning to `COc1nc2c(cc1C(=O)N1CCCCC1c1ccccn1)CCC2` (centres undefined), the INHIBITION is -34.4%. For `CC(=O)N(Cc1noc(C)n1)C1CCN(Cc2ccon2)C1` (centres undefined) the value was 65.5%; for `CC(C)CC1SCC(=O)Nc2c1cnn2-c1ccc(F)cc1` (centres undefined), 28.4%. Consider `Cc1cc(CCC2CN(CC3(O)CCCCC3)CCO2)ncn1` (centres undefined), for which the INHIBITION worked out at -3.02%. As to `Cn1cc(C2COC3(CCN(C(=O)c4ccn(C)n4)CC3)C2)cn1` (centres undefined), the INHIBITION is 41.6%. For `Cc1cccc(-c2ccc(C(=O)N3CCN(C4CC4)CC3)c(=O)[nH]2)c1` the value was 21.8%; for `CCn1nc(C)c2c1cnn2CCNS(=O)(=O)CC`, 30%.

With `CC1CCCCN1CCNC(=O)c1ccn(-c2cccc(F)c2)n1` (centres undefined), the INHIBITION is 16.8%. For `Fc1ccc(CN2CCC3(CCN(Cc4nccs4)CC3)C2)cc1` the value was 21.7%. As to `Cc1nn(C)cc1-c1ccnc(N2CCSCC2)n1`, the INHIBITION was determined as 47.2%. The figure for `Cc1ncc(CN2Cc3ccccc3OC3(CCC(CO)CC3)C2)cn1` (centres undefined) is 47.2%; for `Fc1cccc(CN2CCC(c3cc4ncccc4cn3)CC2)c1F` it is 52.7%.

For the molecule `CCC1CN(CC(=O)Nc2sccc2C#N)CCO1` (centres undefined), the INHIBITION is listed as 17%. For `CC(C)c1nc(CN2CCC(c3ccnn3CCO)CC2)no1` the value was 38.5%; for `COc1cnc(CSc2nnc(C)s2)cc1OCC(=O)NC(C)(C)C`, -3.11%. For `CN(Cc1cnn(C)c1)C(=O)C(c1ccccc1)N1CCSCC1` (centres undefined) the value was -13.4%; for `Cc1cccc(CN2CC[C@@H]3[C@@H]2CCN3C(=O)Cc2ccsc2)n1`, 63.8%. For `CN(C)S(=O)(=O)c1ccc(CNC(=O)c2cn3c(n2)CNCC3)cc1` the value was 39.9%; for `Cc1ccc(CN2CC[C@@H]3[C@@H](CO[C@H]3CN3CCN(C)CC3)C2)cc1`, 23.3%; for `N#Cc1cccc(N2CC3(CCN(C(=O)c4cccnc4)C3)CC2=O)c1` (centres undefined), 19.9%.

For `CCOC(=O)C1(CCOC)CCN(Cc2nccn2CC)CC1`, the INHIBITION stood at 28.7%.

As for `CC(=O)N1N=C(c2ccco2)OC1C(=O)NCCc1ccc(F)cc1` (centres undefined), the INHIBITION is on record as -50.8%. The figure for `Cc1n[nH]c(C)c1-c1cc(-c2cc[nH]c2)nc(N)c1C#N` is 28%.

Consider `O=C1CC2(CCN(C(=O)c3ccccn3)CC2)Oc2c(Br)cc(Br)cc21`, for which the INHIBITION is 34.2%. For `Cc1cc(CN2CCCC(Cn3cncn3)C2)no1` (centres undefined) the value was 3.73%; for `O=C([C@H]1C[C@H]2CN(c3ncc(F)cn3)C[C@@H]1O2)N1CCCC1`, 41.2%; for `CN(c1cccnn1)[C@@H]1CC[C@@H]2CN(Cc3cccc(C(=O)O)c3)C[C@@H]21`, 30.6%. The figure for `Cc1cc(N2CCC(NCCOc3ccccc3)CC2)nc(C)n1` is 9.72%; for `CCNc1c(NC(=O)C(C)(C)C)c(=O)oc2ccccc12` it is -3.83%; for `CN1CCN(C2CCN(CC(O)c3ccccc3)CC2)C1=O` (centres undefined) it is 16.715%. The figure for `CN(Cc1cccnc1)[C@@H]1CN(C(=O)c2ccno2)[C@@H]2CCCO[C@H]12` is 50.3%; for `CCCn1ncc(C(=O)N2CCN(C3CCCC3)CC2)c1C` it is -39.2%.

On to `CNc1cc(C(=O)NCCC2=CSC3=NCCCN23)ccn1`, for which the INHIBITION is recorded as 50.3%.

With `Cc1cc(NCCNc2ccc(C#N)cn2)nc(C)n1`, the INHIBITION was -14.1%. The figure for `CN(C)C(=O)CN1CCCC(Cc2ccc(N3CCCC3)nn2)C1` (centres undefined) is 42.4%; for `O=C1CCCC2(CCN(C(=O)c3ccccn3)CC2)N1` it is 17.4%. The figure for `CC(NCC(=O)NCC(=O)Nc1ccc(F)cc1)c1cccs1` (centres undefined) is 0.734%; for `COCCN1CCC(CNC(=O)C2(c3ccccc3)CCC2)C1` (centres undefined) it is 45.7%; for `O=C(c1coc(COc2ccccc2F)n1)N1CCC[C@H]1CO` it is 2.611%. The figure for `CN(C)C(=O)c1cccc(C[S+]([O-])CC(=O)NC2CCCC2)c1` (centres undefined) is 54.4%; for `Cc1ccc(NC2CCN(C(=O)c3ccc(Cl)cc3F)CC2)nn1` it is 37.9%.

Turning to `O=C(NCC(O)COc1ccccc1)Nc1nncs1` (centres undefined), the INHIBITION was found to be 53.1%. The figure for `COc1c(CNCC(O)c2cccc(F)c2)c(C)nn1C` (centres undefined) is -47.6%; for `Cc1ncsc1C(=O)N1CCN(CCC(C)C)CC1` it is 53.7%; for `CC(Cc1cn(CCc2n[nH]c(=O)[nH]2)nn1)c1ccccc1` (centres undefined) it is 18.5%. For `CCc1nnsc1C(=O)NCc1nnc2n1CCC2`, the INHIBITION is 60%.
